Source: PubChem (several laboratories)
Cardio protect: modulators protecting cardiomyocytes from myocardial damage; H9c2 cardiomyocytes, H2O2 injury protection, ATPLite, 2 h; protection from H2O2 cell death, % at 20 µM; 0.63% of 360,000 active; AID 588492;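 active = compounds giving at least 50% protection of heart cells from peroxide-induced death in the single-dose screen, raw or plate-pattern-corrected value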;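 also: 0% = DMSO wells with peroxide and 100% = DMSO wells without peroxide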
NTR1 ag: agonists of human neurotensin receptor NTR1. P30989. NTR1-U2OS beta-arrestin-GFP spot imaging, agonist mode. activation, % at 20 µM. 0.17% of 330,000 active. AID 493036;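 active = activation at or above 40% of the spot to cytoplasm intensity ratio, with at least 20 cells analyzed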;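 also: 0% = DMSO without peptide and 100% = 100 nM NTR1 peptide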
Target sequence (P30989 whole entry, looked up): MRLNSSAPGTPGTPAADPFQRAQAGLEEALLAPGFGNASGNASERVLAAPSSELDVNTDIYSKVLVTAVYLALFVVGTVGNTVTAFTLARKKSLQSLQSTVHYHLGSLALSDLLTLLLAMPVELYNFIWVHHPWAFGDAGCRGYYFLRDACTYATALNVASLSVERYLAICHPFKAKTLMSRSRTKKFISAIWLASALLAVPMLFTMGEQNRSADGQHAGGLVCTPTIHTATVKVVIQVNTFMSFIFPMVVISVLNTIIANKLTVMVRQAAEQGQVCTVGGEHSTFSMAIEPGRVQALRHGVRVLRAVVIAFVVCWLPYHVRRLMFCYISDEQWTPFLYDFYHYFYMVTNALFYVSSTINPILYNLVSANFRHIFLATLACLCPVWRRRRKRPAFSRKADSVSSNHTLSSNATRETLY
SUMO Mot1 rescue: inhibitors of SUMOylation pathway: yeast Mot1-301 growth rescue; S. cerevisiae Mot1-301 growth rescue, ATP luminescence, 38.5C; percent above DMSO median, 100 means doubled; growth rescue, % at 18.8 µM; 1% of 320,000 active;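 active = every valid replicate shows activation above 250% relative to neutral control wells; inactive = the rest, any valid replicate at or below 250%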;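 also: OY570 slx delta 5 strain wells were the positive control but not used for scaling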
AHR act: activators of human aryl hydrocarbon receptor | P35869 | AHR-responsive luciferase reporter cells, luminescence | activation, % at 5 µM | 2.5% of 320,000 active; in the data active = activation above about 47%;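 also: 0% = vehicle wells and 100% = reference agonist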
GRIN3A LBD mod: NR3A (human) ligand-binding domain modulation | NR3A LBD differential scanning fluorimetry, Tm shift; 0% = protein alone, 100% = glycine-bound protein | Tm shift relative to glycine control, % at 25 µM | 2.5% of 340,000 active | AID 1259313;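 active = melting temperature shift of at least 10% of the positive control shift, at one fixed dose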
AI-2 QS modul: modulators of Vibrio harveyi AI-2 quorum sensing system | Vibrio harveyi JMH597 AI-2 luminescence/OD600 ratio, 9 h; stronger effect = lower value; strain lacks LuxN and CqsS sensors; 0 = neutral-control median | activity change, % at 7.5 µM | 0.4% of 300,000 active | AID 2094; in the data active = activity change below about -75%, passing the limit was not always enough;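 also: luminescence divided by OD600 gain over 9 h not by final OD600 alone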
The depositor's hits bear a star; nt = no result shown; + = active, no number. Sampled rows, rich in hits. Any-hit rate of the full collection: about 6.2%.

SMILES | Cardio protect | NTR1 ag | SUMO Mot1 rescue | AHR act | GRIN3A LBD mod | AI-2 QS modul
Cc1cc(C)cc(N2C(=O)CC(Sc3nnnn3-c3ccccc3)C2=O)c1 (stereo not given) | -21 | 14 | 292* | 2 | 1 | 19
Cc1cc(-c2nc3cccnc3s2)ccc1NS(=O)(=O)c1cccs1 | -6 | 1 | 140 | 70* | -6 | 2
O=C(O)Cn1cc(/C=N/NC(=O)c2cc3cc(Br)ccc3o2)c2ccccc21 | -1 | 2 | + | 18 | -4 | 19
O=C(Cn1[nH]c(=O)c2ccccc2c1=O)OCC(=O)N(Cc1ccccc1)Cc1ccccc1 | 106* | -1 | 1 | 1 | -1 | -1
Cc1ccc(S(=O)(=O)N2C[C@H]3C(=O)C[C@@H](c4ccc(Cl)cc4)N(S(=O)(=O)c4ccccc4C)[C@H]3C[C@H]2c2ccc(Cl)cc2)cc1 | -7 | nt | nt | nt | nt | nt
CC(C)(C)OC(=O)N1CCC(NC(=O)c2[nH]cnc2C(=O)Nc2cccc(Cl)c2)CC1 | 4 | 0 | 26 | 1 | 4 | nt
Cc1nc(Nc2ccccc2)c2oc3ccc(Cl)cc3c2n1 | -8 | 2 | -4 | 51* | 16* | -1
Cc1ccc(N(CC(=O)N2CCCCCC2)S(C)(=O)=O)cc1Cl | -3 | 1 | 278 | 4 | 1 | 14
CCCN(CCC)S(=O)(=O)c1ccc(C(=O)Nc2nc(-c3ccccc3)c(C(=O)OCC)s2)cc1 | -23 | 4 | 17 | -2 | 20* | 28
COc1ccc(Nc2nc(-c3cccs3)nc3ccccc23)cc1S(=O)(=O)N1CCOCC1 | 67* | 21 | 8 | 23 | 5 | 18
O=C(NCc1ccccc1)c1noc2c1CCCC2 | -4 | -1 | -17 | 0 | 2 | -17
O=C(Nc1ccc(F)cc1F)Nc1sccc1-c1nc2ccccc2s1 | 1 | 6 | -1 | 29 | 21* | 43
O=C(/C=N/O)Nc1ccc2sc3ccccc3c2c1 | 6 | 6 | 10 | 0 | 34* | -11
COc1ccc(S(=O)(=O)N2CCN(c3nn(C)c(=O)n(C)c3=O)CC2)cc1 | -7 | -2 | 21 | -1 | -1 | nt
O=C(C[C@H]1C[C@@H]2c3cc(NC(=O)Nc4ccccc4)ccc3O[C@@H]2[C@@H](CO)O1)NCC1CC1 | 1 | nt | nt | nt | nt | nt
Cc1ccc(C2OC(=O)C=C2c2ccccc2)cc1 (stereo not given) | -4 | 6 | -10 | 2 | -1 | 6
NNc1nc(Nc2ccccc2)nc(Nc2ccccc2)n1 | 20 | 4 | -10 | 81* | -1 | 43
Cc1ccc([N+](=O)[O-])cc1NC(=S)NCCc1ccccc1 | -14 | 1 | -9 | 52* | -4 | 10
CC(C)c1ccc(NC(=O)CCNS(=O)(=O)c2cc(Br)cnc2N)cc1 | -11 | 8 | 1 | 8 | 9 | 35
COc1ccc(CNC(=O)c2nccnc2CO)cc1 | -4 | 0 | 8 | nt | 0 | 9
CN(C)C(=O)c1cccc(-c2cnc3c(NC=O)cc(-c4ccccc4F)cn23)c1 | 19 | nt | nt | nt | nt | nt
CC(C)S(=O)(=O)c1csc(NC(=O)Nc2ccc(Cl)cc2)c1 | -8 | 3 | -2 | 6 | 33* | 13
C=C(C)C(=O)Oc1ccc(N2C(=O)[C@@H]3C4C=CC(C4)[C@@H]3C2=O)cc1 | -3 | 0 | 148 | 5 | 0 | 0
COc1cc(/C=C(\NC(=O)c2ccccc2)C(=O)N2CC3CC(C2)c2cccc(=O)n2C3)cc(OC)c1OC (stereo not given) | 4 | 0 | + | 2 | 1 | 16
O=C(CN1CCN(C(=O)CN2C(=O)NC3(CCCC3)C2=O)CC1)Nc1cccc(F)c1 | -1 | -2 | 19 | 0 | 0 | nt
SMILES | Cardio protect | NTR1 ag | SUMO Mot1 rescue | AHR act | GRIN3A LBD mod | AI-2 QS modul
COC(=O)c1cccc(NC(=O)c2cc3sccc3n2C)c1 | -3 | 2 | 31 | -4 | -6 | 6
O=C(N/N=C/c1ccc2c(c1)OCO2)c1cc2ccccc2o1 | 0 | 2 | -4 | 69* | 1 | 16
CC(=O)Nc1ccc(Nc2ncnc3c2cnn3-c2ccccc2)cc1 | 8 | 0 | -3 | -7 | 19* | 20
CCC1CCCCN1C(=O)COC(=O)c1cncc(Br)c1 (stereo not given) | -2 | nt | nt | nt | nt | nt
Cc1[nH]n(-c2ccccc2)c(=O)c1C=NCCc1ccccc1 | -1 | 1 | 9 | 2 | 0 | -4
N#Cc1ccccc1CSc1nnc(Cc2ccccc2)o1 | -3 | 0 | 348* | -3 | -11 | -4
O=C(Nc1nnc(Cc2c[nH]c3ccccc23)s1)c1ccc(Cl)cc1Cl | -9 | 1 | -10 | 24 | 26* | 6
C(=N\Nc1ccccc1)/c1ccc(N2CCOCC2)cc1 | -8 | 0 | 63 | 14 | -2 | 32
COc1ccc(N2C(=O)CC(N(CCc3ccc(S(N)(=O)=O)cc3)C(=S)Nc3ccccc3)C2=O)cc1 (stereo not given) | 1 | 6 | -16 | 1 | 5 | 17
CO[C@H]1C=CO[C@@]2(C)Oc3c(C)c(O)c4c(O)c(c(C=NN5CCN(C6CCCC6)CC5)c(O)c4c3C2=O)NC(=O)C(C)=CC=C[C@H](C)[C@H](O)[C@@H](C)[C@@H](O)[C@@H](C)[C@H](OC(C)=O)[C@@H]1C | nt | 2 | nt | nt | nt | -185*
CC(c1nc2ccccc2n1Cc1ccccc1)N1CCCCC1 (stereo not given) | -4 | 1 | -6 | 1 | -3 | 7
CC(=O)[C@H]1[C@H]([C@H](O)[C@H](O)CO)O[C@](O)(C(=O)O)C[C@@H]1O | 2 | -1 | -1 | 1 | -2 | nt
CCCCNc1nc(N)nc(-c2cc(Cl)ccc2O)n1 | -18 | 10 | 20 | 26 | 18* | 3
CCOC(=O)Nc1ccc2c(COC(=O)CNS(=O)(=O)c3cccc(Br)c3)cc(=O)oc2c1 | 8 | 2 | -2 | -2 | 26* | 1
NC(=O)c1ncn([C@@H]2O[C@H](CNCc3cnc(N4CCOCC4)nc3)[C@@H](O)[C@H]2O)n1 | -6 | nt | nt | nt | 13* | nt
CC(C)Cn1c(N)c(C(=O)COC(=O)c2nccnc2N)c(=O)n(C)c1=O | -6 | 4 | -5 | 1 | 0 | nt
CC(C)(C)c1ccc(C(=O)CCC(=O)NCc2ccccc2)cc1 | -14 | 3 | 16 | 0 | 0 | nt
Cc1ccc([N+](=O)[O-])cc1N/C=C1\CCCCC1=O | -17 | 3 | + | -1 | 0 | 10
Cc1ccc(C)c(SCC(=O)OCC(=O)NCCNC(=O)COC(=O)CSc2cc(C)ccc2C)c1 | -5 | 0 | -11 | 5 | -8 | 27
Cn1c(/C=C/c2ccc([N+](=O)[O-])o2)nc2ccccc2c1=O | -10 | -1 | -38 | 13 | 4 | -229*
CC(C)(C)c1ccc(-c2nc(C#N)c(NCCCn3ccnc3)o2)cc1 | 7 | 3 | -15 | 31 | 5 | -21
COc1ccc2sc(-c3ccc(SC)cc3)c(/C=C/c3ccc(OC)c(OC)c3)c2c1 | -17 | 4 | 1 | 49* | -3 | nt
